From PubChem
Hits are enriched below; roughly 21% of the tested compounds scored in any of these assays.
IL-1B inflam inh: qHTS for Inhibitors of Inflammasome Signaling: IL-1-beta AlphaLISA Primary Screen | THP-1 LPS/ATP IL-1B secretion, AlphaLISA, 16 h; stronger effect = lower value | activity change, % at 57.5 µM | hit rate 4.7% among 360,000; in the data active means activity change below about -50%; inconclusive means mostly about -30% to -49%; further: on the % scale 0 is the no-effect control and ±100 the full control effect
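Secreted IL-1B measured by AlphaLISA bead assay after 16 h compound exposure of THP-1 cells; compounds (final up to 57.5 uM) added 1 h before LPS (250 ng/mL) and ATP (1.25 mM) stimulation; lower signal means less secretion.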
ClpP mod: qHTS Assay for Activators of ClpP; purified B. subtilis ClpP, FRET peptide cleavage, 20 min; hit rate 1.9% among 340,000; Potency, µM (doses to about 57.5 µM), inactives show at the top dose activity change, negative = active; ATP-dependent Clp protease proteolytic subunit (Bacillus subtilis (strain 168)), P80244; active means well fitted falling curve with a large enough effect; inconclusive means small, poorly fitted or top-dose-only effect; inactive means no such curve, though single readings can be large or run the other way; further: potency means the concentration at half of the fitted maximal effect; the source files actives as falling curves though it sought activators and does not explain the sign; nearly all actives have a fitted effect of over 65% in size
Target sequence (P80244 whole entry, looked up): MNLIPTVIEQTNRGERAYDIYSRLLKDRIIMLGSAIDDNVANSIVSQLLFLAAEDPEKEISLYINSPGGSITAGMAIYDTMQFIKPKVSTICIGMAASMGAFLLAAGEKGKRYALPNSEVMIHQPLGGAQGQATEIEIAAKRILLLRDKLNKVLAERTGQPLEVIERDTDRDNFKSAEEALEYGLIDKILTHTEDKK
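FRET quenching reversal measured ClpP activation: 10 microg/mL B. subtilis ClpP at pH 8 with the FRET-FV decapeptide, read at 430 nm after 320 nm excitation. The 20-min minus 0-min signal was scaled between DMSO/no-enzyme wells and ADEP (5.8 microM final).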
TDP1 cell CPT: qHTS for Inhibitors of human tyrosyl-DNA phosphodiesterase 1 (TDP1): qHTS in cells in presence of CPT; chicken DT40 Tdp1-/-;hTDP1 cells + 20 nM CPT, ATP luminescence, 48 h; Potency, µM (highest dose often 46.2 µM), for inactives: top-dose activity change, negative = growth inhibition, hits mostly inhibitors; hit rate 12% among 420,000; AID 686979, 2013; further: potency means the concentration at half of the fitted maximal effect; on the % scale 0 is the no-effect control and ±100 the full control effect; nearly all actives have a fitted effect of over 55% in size
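Chicken DT40 Tdp1-/- cells complemented with human TDP1, 400 cells/well, exposed to compounds plus 20 nM camptothecin for at least 48 h at 37 C; viability read as ATP content by CellTiter-Glo luminescence.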
D3 ag: qHTS of D3 Dopamine Receptor Agonist: qHTS | D3R DiscoveRx beta-arrestin cells, luminescence, 90 min | max activation, % | hit rate 0.58% among 410,000 | AID 652048, 2013; in the data active means max activation above about 30%; further: 0% is about no effect
Target sequence (P35462 whole entry, looked up): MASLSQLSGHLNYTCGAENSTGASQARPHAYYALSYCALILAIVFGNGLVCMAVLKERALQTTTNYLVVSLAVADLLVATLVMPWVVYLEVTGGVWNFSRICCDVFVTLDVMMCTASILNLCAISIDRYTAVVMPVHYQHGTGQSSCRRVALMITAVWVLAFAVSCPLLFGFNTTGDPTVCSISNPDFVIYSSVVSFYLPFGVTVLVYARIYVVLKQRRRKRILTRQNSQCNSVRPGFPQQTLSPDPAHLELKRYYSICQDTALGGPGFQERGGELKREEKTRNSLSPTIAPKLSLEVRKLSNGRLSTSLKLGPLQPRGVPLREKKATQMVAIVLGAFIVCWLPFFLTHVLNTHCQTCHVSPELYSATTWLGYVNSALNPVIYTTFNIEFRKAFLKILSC
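Agonist-mode cell screen: cells plated at 1500/well and incubated overnight at 37 °C, then exposed to library compounds for 90 min at 37 °C. Detection reagent was added for 30–60 min at room temperature, and luminescence was read.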
D3 antag: qHTS of D3 Dopamine Receptor Antagonist: qHTS. hit rate 2.5% among 360,000. max response, negative = inhibition, %. D(3) dopamine receptor (Homo sapiens), P35462. D3R cells, DiscoveRx beta-arrestin luminescence, antagonist mode; stronger effect = lower value; in the data active means max response below about -50%; inconclusive means no clear call, values can overlap the other calls; further: on the % scale 0 is the no-effect control and ±100 the full control effect
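Cells plated overnight at 1500 cells/well, then exposed to library compounds with dopamine controls for 90 minutes at 37 degrees C. DiscoveRx reagent added for 30–60 minutes at room temperature; luminescence read, quantitative HTS format.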
DT40 TDP1 no CPT: qHTS for Inhibitors of human tyrosyl-DNA phosphodiesterase 1 (TDP1): qHTS in cells in absence of CPT; hit rate 15% among 420,000; DT40 Tdp1-/- hTDP1 cells, no CPT, ATP luminescence, 48 h; Potency, µM (series often up to 46.2 µM), without a hit: at the top dose activity change, negative = growth inhibition, actives largely listed as inhibitors; further: potency means the concentration at half of the fitted maximal effect; on the % scale 0 is the no-effect control and ±100 the full control effect; nearly all actives have a fitted effect of over 55% in size
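Chicken DT40 Tdp1-/- cells stably complemented with human TDP1 were seeded at 400 cells/well with DMSO in place of 20 nM camptothecin. After compound pinning, cells grew at least 48 hr at 37 °C; viability read by CellTiter-Glo luminescence.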
* = called active by the depositor; ? = inconclusive; . = not tested or not shown; [ ] = remark or other dose. Unless noted, the call rests on the fitted dose curve; in most records, active means well fitted inhibition curve with a large enough effect; inconclusive means small, poorly fitted or top-dose-only effect; inactive means flat fitted curve, though single readings scatter.

SMILES | IL-1B inflam inh | ClpP mod | TDP1 cell CPT | D3 ag | D3 antag | DT40 TDP1 no CPT
COc1ccccc1Cn1c(C)c(C(=O)NCc2ccc(C#N)cc2)sc1=O | -17 | 2% | ? | -6 | -4 | ?
C/C(=N/NC(=O)CNC(=O)Cc1ccccc1)c1ccc(Cl)cc1 | -1 | . | 3% | 10 | 11 | 2%
COc1cc2c(cc1NC(=O)COC(=O)[C@@H](NC(=O)c1ccccc1)C(C)C)oc1ccccc12 | 10 | ? | ? | 3 | 23 | ?
Cn1nc(C(C)(C)C)cc1C(=O)N1CCCCC1c1cc(C(=O)Nc2cccc3c2CCCC3)no1 (centres undefined) | 0 | -7% | ? | 3 | -14 | ?
Cn1cc(C(=O)NCCN2CCN(c3cccc(Cl)c3)CC2)c2c3ccccc3n(C)c2c1=O | 4 | -7% | 26µM* | -23 | -20 | 15µM*
CCCN(C(=O)COc1cc(=O)n(CC)c2ccccc12)c1ccc(C(C)C)cc1 | . | -1% | 16µM* | -24 | . | 10µM*
Cc1cn2c(=O)cc(COc3ccc(NC(=O)c4ccccc4C)cc3)nc2s1 | . | -2% | -10% | -5 | . | -5%
N#Cc1cccc(NC(=O)c2cc(C3CCCCN3C(=O)c3ccccc3)on2)c1 (centres undefined) | 9 | 2% | 18µM* | -9 | 0 | 10µM*
CCc1ccc(CSc2nc(-c3ccc(OC)cc3)nc3c2Cc2c(CO)cnc(C)c2O3)cc1 | . | -9% | 6% | 3 | . | 1%
COc1ccc(-c2noc(CC(=O)Nc3ccc(C)c(F)c3)n2)cc1 | . | -1% | -6% | 5 | . | -8%
Cc1c(C(=O)Nc2ccc(S(=O)(=O)NCC3CCCO3)cc2)cccc1[N+](=O)[O-] (centres undefined) | -14 | . | ? | 1 | -10 | ?
CCOc1ccc2nc(NC(=O)CS(=O)(=O)c3ccccc3)sc2c1 | 0 | 1% | -9% | 32* | 156 | ?
Cn1c(-c2ccccc2)cc2onc(-c3ccccc3)c2c1=O | -8 | -13% | 15µM* | 0 | -69* | 21µM*
COc1ccc(N2CCN(S(=O)(=O)c3ccc4c(c3)NC(=O)C(C)S4)CC2)cc1 (centres undefined) | -26 | . | ? | 19 | 10 | ?
CCc1cc2c(CN3CCN(CCO)CC3)cc(=O)oc2cc1O | 16 | 14µM* | -27% | 6 | -3 | -5%
CC1(NC(=O)CCc2ccccc2)CCN(CCCc2ccccc2)C1=O (centres undefined) | 24 | 1% | 15µM* | 2 | -21 | ?
CCN(CC)C(=S)SCC(=O)c1ccccc1 | -9 | 6% | ? | -5 | -10 | ?
COc1ccc(S(=O)(=O)N(C)c2ccc(C(=O)NCc3ccco3)cc2)cc1OC | 12 | 2% | -18% | 2 | 11 | -27%
CC(=O)c1cccc(Nc2c3c(nc4nc(-c5cccs5)nn24)CCCC3)c1 | . | 0% | ? | 7 | . | 18µM*
COc1cc(SC)ccc1C(=O)N(Cc1ccccc1)c1ccccn1 | -19 | . | -4% | 1 | 1 | ?
CC(C)(C)Cc1c(-c2ccc(Cl)cc2)nc2c(Cl)cc(C(F)(F)F)cn12 | 5 | -9% | ? | 37* | 0 | ?
COc1cc2c(cc1NC(=O)COCC(=O)O)oc1ccccc12 | -2 | . | 13% | -3 | -24 | 2%
COC1=C(Nc2ccc(OC)cc2)C(=O)C(OC)=C(Nc2ccc(OC)cc2)C1=O | -14 | -2% | 6% | 1 | -5 | -12%
CCOc1cccc(C2CC(=O)Nc3cc4c(cc32)OCCO4)c1 (centres undefined) | . | -3% | 5.2µM* | 1 | . | 5.8µM*
O=C(COc1cccc2cccnc12)N/N=C/c1ccccc1O | 91 | . | 15µM* | 6 | 30 | 10µM*
SMILES | IL-1B inflam inh | ClpP mod | TDP1 cell CPT | D3 ag | D3 antag | DT40 TDP1 no CPT
Cc1ccccc1Cn1c(=O)n(Cc2ccc(Cl)cc2)c(=O)c2cccnc21 | . | 25µM* | 15µM* | -13 | . | 16µM*
CCOc1ccc(S(=O)(=O)N2CCN(c3nc(-c4ccccc4)nc4ccccc34)CC2)cc1 | . | ? | 5% | . | . | -16%
COCCNC(=O)CN1C(=O)NC2(CCCc3cc(OC)ccc32)C1=O (centres undefined) | 21 | 0% | 8% | -1 | 7 | 1%
CC(C)[C@H](NC(=O)OCc1ccccc1)C(=O)OCC(=O)Nc1ccc(N2CCOCC2)cc1 | 19 | ? | ? | 7 | 22 | ?
Cc1ccc(NC(=O)c2ccc3c(c2)NC(=O)c2ccccc2S3)cc1 | . | 127% | 3.7µM* | -7 | . | 2.6µM*
C=CCOC(=O)COc1ccc2c(C)c(C)c(=O)oc2c1 | 7 | 13µM* | 5% | -2 | -16 | ?
COc1ccc([C@@H]2CC=C(C(=O)O)[C@H](c3ccc(Cl)cc3)N2S(=O)(=O)c2ccccc2C)cc1 | 31 | -1% | -25% | -14 | 0 | -26%
C/C(=N\Nc1nc(-c2cc(C)ccc2C)cs1)c1cc2c(ccc3ccccc32)oc1=O | 12 | -4% | ? | -2 | ? | 16µM*
CC1=CC(C)(C)N2C(=O)C(=O)c3cc(OC(=O)c4ccco4)cc1c32 | 38 | . | 0.65µM* | -9 | ? | 1.2µM*
COc1ccc(CC(C)N2CCN(c3ccccc3OC)CC2)cc1OC (centres undefined) | 0 | 1% | ? | -37 | -93* | ?
CCN(CC)S(=O)(=O)c1cc(C(=O)Nc2cccnc2)ccc1Cl | 13 | 1% | -21% | 12 | 15 | -14%
O=C(Nc1ccccc1-c1ccccc1)c1ccc(=O)[nH]n1 | -2 | -1% | -27% | 0 | -12 | -25%
O=C(Cc1ccc2c(c1)OCO2)N1CCOc2ccc(CN3CCOCC3)cc2C1 | . | . | 2%[9.04 µM] | . | . | -17%
COc1ccc(N2C(=O)CC(Sc3nccc(C)n3)C2=O)cc1 (centres undefined) | 2 | 1% | -22% | -1 | -5 | -29%
